Measurements taken from the supplement of paper PMC12067093, “Discovery and optimisation of a covalent ligand for TRIM25 and its application to targeted protein ubiquitination” (Chemical Science, 2025).
Of roughly 21,000 targets only a part is listed; those with the largest changes were picked by preference.

What follows are targets tested with Cc1cc(ccc1-c1ccccc1)C(=O)N1CCCN(CC1)C(=O)CCl [compound 10] (assay: probe-labelled cysteine peptide fold change vs DMSO (competition) (log2 fold change); higher = less target engagement (more negative = stronger competition)). Settings: 10 µM; THP-1; incubation time: 4 h.
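Note: competitive profiling in live THP-1 cells: cysteine peptides tagged with an iodoacetamide desthiobiotin (IA-DTB) probe, intensity after compound treatment relative to DMSO-treated cells.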

| Target | probe-labelled cysteine peptide fold change |
| --- | --- |
| GEMIN5_Q8TEQ6_82_VSGFTFSHHPGQYNLCATSSDDGTVK (UniProt Q8TEQ6) | 0.193 |
| FKBP3_Q00688_133_KGDVVHCWYTGTLQDGTVFDTNIQTSAK (UniProt Q00688) | 0.106 |
| GBF1_Q92538_1707_IDCFLPHLRDELFK (UniProt Q92538) | -0.0239 |
| HELZ_P42694_100_AVLCCMQLK (UniProt P42694) | -0.406 |
| GLOD4_Q9HC38-2_41_VLRHEEFEEGCK (UniProt Q9HC38) | -0.835 |
| GLRX_P35754_26_VVVFIKPTCPYCR (UniProt P35754) | -1.05 |
| HBS1L_Q9Y450_84_LYSCLDHMR (UniProt Q9Y450) | 0.0793 |
| GATM_P50440_50_NSCAADDK (UniProt P50440) | -0.478 |
| HERC2_O95714_1201_ERDDHEELAWPGIMESFFTGQNCR (UniProt O95714) | -0.0998 |
| GLA_P06280_56_FMCNLDCQEEPDSCISEK (UniProt P06280) | 0.07 |
| GRHPR_Q9UBQ7_29_AADCEVEQWDSDEPIPAK (UniProt Q9UBQ7) | -0.563 |

Same assay, conditions: 50 µM; THP-1; incubation time: 4 h

| Target | probe-labelled cysteine peptide fold change |
| --- | --- |
| GNAI2_P04899_326_EIYTHFTCATDTK (UniProt P04899) | -0.0637 |
| GDAP2_Q9NXN4_148_TAAESSLYSCYR (UniProt Q9NXN4) | 0.00868 |
| HEATR3_Q7Z4Q2_57_ECACAGLAR (UniProt Q7Z4Q2) | -4.94 |
| HDHD5_Q9BXW7_392_DLCFSPGLMEASHVVNDVNEAVQLVFRK (UniProt Q9BXW7) | -1.22 |
| GTF2I_P78347_475_MVDQLFCK (UniProt P78347) | 0.51 |
| GCLM_P48507_35+46_CPSTHSEELHDCIQK (UniProt P48507) | -0.843 |
| GNB1_P62873_294_LLLAGYDDFNCNVWDALK (UniProt P62873) | 0.17 |
| GRN_P28799_178_CITPTGTHPLAK (UniProt P28799) | -0.341 |
| GTPBP3_Q969Y2_188_QLDGELGHLCR (UniProt Q969Y2) | -0.00935 |
| FSCN1_Q16658_226_VAFRDCEGR (UniProt Q16658) | -0.563 |
| HINT1_P49773_38_CLAFHDISPQAPTHFLVIPK (UniProt P49773) | 0.0613 |
| GTF3C4_Q9UKN8_376_CVPLYHPYQK (UniProt Q9UKN8) | 0.144 |
| HERC4_Q5GLZ8_58+60_HTVFVLDDGTVYTCGCNDLGQLGHEK (UniProt Q5GLZ8) | -1.05 |
| GATM_P50440_131_KAVAEIEEMCNILK (UniProt P50440) | -0.22 |
| GATD1_Q8NB37_94_YHALLIPSCPGALTDLASSGSLAR (UniProt Q8NB37) | -0.00276 |
| HDAC6_Q9UBN7_539_PATEAELLTCHSAEYVGHLR (UniProt Q9UBN7) | 0.302 |
| GEMIN5_Q8TEQ6_82_VSGFTFSHHPGQYNLCATSSDDGTVK (UniProt Q8TEQ6) | 0.148 |
| FKBP3_Q00688_133_KGDVVHCWYTGTLQDGTVFDTNIQTSAK (UniProt Q00688) | -0.0529 |
| GBF1_Q92538_1707_IDCFLPHLRDELFK (UniProt Q92538) | -0.111 |
| HELZ_P42694_100_AVLCCMQLK (UniProt P42694) | -1.27 |
| GLOD4_Q9HC38-2_41_VLRHEEFEEGCK (UniProt Q9HC38) | -1.19 |
| GLRX_P35754_26_VVVFIKPTCPYCR (UniProt P35754) | -3.44 |
| HBS1L_Q9Y450_84_LYSCLDHMR (UniProt Q9Y450) | -0.0662 |
| GATM_P50440_50_NSCAADDK (UniProt P50440) | -1.27 |
| HERC2_O95714_1201_ERDDHEELAWPGIMESFFTGQNCR (UniProt O95714) | -0.244 |
| GLA_P06280_56_FMCNLDCQEEPDSCISEK (UniProt P06280) | -0.0872 |
| GRHPR_Q9UBQ7_29_AADCEVEQWDSDEPIPAK (UniProt Q9UBQ7) | -0.167 |
